Measured values from PubChem BioAssay AID1578 (Sanford-Burnham Center for Chemical Genomics, 2009).
The campaign covered roughly 290,000 compounds. About 3,000 (1%) were called active. The sample holds actives, similar compounds and a random draw of the others, so the mix is not that of the screen. Cut-off read from the data, not from the text of the source: active = inhibition mostly above about 36% (no sharp cut-off); inactive = mostly below about 34%.

Test: inhibition of NOD1-driven NF-kB reporter – cell-based, luminescence, uHTS, primary screen (AID 1578);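 note: HEK-293T reporter cells stimulated with the NOD1 agonist gamma-tri-DAP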
Details: NOD1-driven NF-kB luciferase reporter cells, at 4 µM, active compounds read high

SMILES	inhibition
Cc1cc(C2=NNC(=NC3CC3)SC2)c(C)n1-c1ccccc1F	96.7% (active)
COc1cc(-c2c(-c3cccc(C)c3)oc3ccccc23)cc(OC)c1OC	4.2% (inactive)
Oc1c(Cl)cc(Cl)c2c1NCCC2	-5.4% (inactive)
O=c1cc(C(F)F)oc2c1ccc1ccccc12	27.3% (inactive)
CCN1CCN(Cc2ccc(NC(=O)c3ccc(C)c(NC(=O)c4cc(-c5ccc(Br)cc5)n[nH]4)c3)cc2C(F)(F)F)CC1	-4.1% (inactive)
Oc1cc2c(cc1CN1CCN(c3cccc(C(F)(F)F)c3)CC1)CCC2	19.7% (inactive)
Cc1ccc(NC(=O)Nc2nnc(CSCCOc3ccc(Cl)cc3)s2)cc1	-1.1% (inactive)
CCOC(=O)c1cccc(NC(=O)/C=C/c2ccc3c(c2)OCO3)c1	98% (active)
CCN(CC)C(=O)c1ccc(-c2nnc(Nc3ccc(O)cc3)c3ccccc23)cc1	43% (inactive)
O=C(NNC(=S)Nc1ccccc1)c1ccccc1[N+](=O)[O-]	-34.4% (inactive)
CCOc1ccc(NC(=O)Nc2ccc(NC(C)=O)cc2)cc1	-22.3% (inactive)
O=C(NC1CCCN(Cc2ccc(Cl)cc2)C1)c1c(F)cccc1F (centres undefined)	-4.9% (inactive)
Oc1[nH]c2c(Cl)cc(Cl)cc2c1N=NC(=S)NCC1CCCO1 (centres undefined)	104% (active)
OCCN(CC#CCC(O)(c1ccccc1)C1CCCC1)CCO (centres undefined)	-2% (inactive)
COc1cccc(NC(=O)c2ccccc2N2C(=O)C3C4C=CC(C5CC45)C3C2=O)c1 (centres undefined)	-54.1% (inactive)
CCOc1ccccc1NC(=O)Nc1ccc2c(c1)OCO2	-52.1% (inactive)
Fc1ccc(Sc2ccccc2CNC2=NCCN2)cc1	-4.9% (inactive)
CSc1ccc(/C=C2\CCn3c2nc2cc(C(=O)O)ccc2c3=O)cc1	-1.6% (inactive)
O=C(NC(=O)N1CCCCC1)c1ccccc1	-30.9% (inactive)
COc1ccc(NC(=O)CS(=O)(=O)c2ccc(F)cc2)cc1	-5.8% (inactive)
CCc1ccc(CN2CCC(C(=O)Nc3ccc(Oc4ccccc4)nc3)CC2)o1	32.5% (inactive)
Cc1cccc(-c2nnc(SCC(=O)NC3CC3)n2C)c1	-27.5% (inactive)
Cc1nc2c(ccc3nc(NC(=O)Cc4ccccc4)sc32)s1	-51.4% (inactive)
CN1CCCC1=Nc1c2c(nc3ccccc13)N(C)CC2	-12.3% (inactive)
O=C(CCCN1C(=O)/C(=C/c2cccs2)SC1=S)Nc1ccccn1	63.6% (active)

SMILES	inhibition
CCCOc1cccc(C2C(C(=O)c3ccco3)=C(O)C(=O)N2c2nnc(C)s2)c1 (centres undefined)	-7.8% (inactive)
CCOC(=O)c1cnc(Nc2nc3ccccc3o2)nc1CSC(=S)N(CC)CC	-23% (inactive)
COc1ccc(C2c3c(-c4ccccc4O)n[nH]c3C(=O)N2Cc2ccco2)cc1 (centres undefined)	-5.9% (inactive)
Cc1[nH]c2ccccc2c1C(=O)CSC(=S)N1CCOCC1	3.9% (inactive)
O=S(=O)(c1ccc(Cl)s1)N1CCN(c2ncccn2)CC1	-11.8% (inactive)
CC(NC(=O)c1ccc2nc[nH]c2c1)c1ccccc1 (centres undefined)	-33.6% (inactive)
Cc1onc(C(=O)NN)c1C(=O)Nc1ncc(C(F)(F)F)cc1Cl	-8.1% (inactive)
COc1ccccc1N/C(N)=N/c1nc(CSc2ccc(C)cc2)cc(=O)[nH]1	53% (active)
CCOC(CNc1cc(C)nc2c(-c3ccccc3OC)c(C)nn12)OCC	-6.1% (inactive)
N/C(=N\OC(=O)c1ccc([N+](=O)[O-])cc1Cl)c1ccccn1	45.8% (inactive)
COc1ccc(CC(=O)OCC(=O)NCCc2ccccc2)cc1OC	-25.2% (inactive)
C=CCNC(=S)Nc1ccc(OC(F)F)c(Cl)c1	-16.4% (inactive)
CCOC(=O)NNC1CC(=O)N(c2ccccc2)C1=O (centres undefined)	-12% (inactive)
CCOC(=O)N/N=C/c1c(C)nn(-c2ccccc2Cl)c1Cl	-46.5% (inactive)
O=C(O)c1ccc(S(=O)(=O)c2ccc3c(c2)C(=O)N(c2ccc(O)cc2)C3=O)cc1	-1.2% (inactive)
Cc1nc2ccccc2nc1CSc1nnc(N)s1	-18% (inactive)
Clc1cccc(-c2nc(-c3ccccn3)no2)c1	-17.2% (inactive)
N/C(=N\OC(=O)c1cc(Cl)ccc1Cl)c1ccccn1	9.6% (inactive)
O=S(=O)(CC(CN1CCCC1)N1CCCC1)c1ccc2ccccc2c1 (centres undefined)	51.2% (active)
Cc1nc2cc(NC(=O)Nc3ccccc3Cl)ccc2n1C	53% (active)
CCn1ncc(Br)c1C(=O)Nc1sc2c(c1C(N)=O)CCC2	77.1% (active)
O=C(NNS(=O)(=O)c1ccc([N+](=O)[O-])cc1)C(=O)Nc1cccc(C(=O)O)c1	-14.5% (inactive)
Cc1ccc(S(=O)(=O)NC(Cc2ccccc2)C(=O)O)cc1 (centres undefined)	-30.6% (inactive)
CCOC(=O)CSc1nc(-c2ccccc2)cc(C(F)(F)F)n1	-48.1% (inactive)
O=S(=O)(c1cccs1)N1CN(Cc2ccc(F)cc2)c2nc3ccccc3nc21	6.3% (inactive)

SMILES	inhibition
O=C(CSCc1ccc(Cl)cc1)Nc1ccccc1O	-40% (inactive)
Cc1nc2ccccn2c1C(=O)N=Nc1c(O)[nH]c2ccccc12	11.6% (inactive)
O=C(COC(=O)c1ccc[nH]c1=O)NCCc1ccc(Cl)cc1Cl	-4.3% (inactive)
C[C@@H]1CC=C[C@H]2[C@H]1C(=O)N(Cc1ccccc1)[C@H]2c1ccc(-c2ccoc2)cc1F	-2.6% (inactive)
CCc1nnc(NC(=O)c2ccc(S(=O)(=O)N3CCc4ccccc4C3)cc2)s1	-1.9% (inactive)
O=C1c2ccccc2C(=O)C12OC2c1ccc(Cl)cc1Cl (centres undefined)	36.6% (inactive)
CCN(C(=O)COc1ccccc1)c1nnc(-c2cccnc2)s1	-10.9% (inactive)
CCCCNC(=S)Nc1ccccc1Cc1ccccc1	-3.1% (inactive)
CC1CN(C(=O)c2cc3ccccc3oc2=O)CC(C)O1 (centres undefined)	0.9% (inactive)
CN(c1ccccc1)S(=O)(=O)c1ccc(Cl)c(C(=O)Nc2nc3ccccc3[nH]2)c1	3.8% (inactive)
CC1CCN(c2nc(-c3ccccc3)c(C#N)c(=O)[nH]2)CC1	34.5% (inactive)
O=[N+]([O-])c1ccc(-c2c(O)c3ccccc3c3nc4ccccc4nc23)cc1	87.7% (active)
Cc1nc2ccc(C(=O)NCc3ccc4c(c3)OCO4)cc2s1	11.9% (inactive)
CCCCCCCCCC[n+]1cccc2c3ccccc3ccc21	64.2% (active)
CCOc1ccc(/C=N/NC(=O)C(=O)N2CCCCCC2)c2ccccc12	12% (inactive)
O=C(CC1NCCNC1=O)Nc1ccccc1 (centres undefined)	-14.1% (inactive)
COc1ccc(C)cc1N=Nc1ccc(O)c2ncccc12	-31.6% (inactive)
COc1ccc(COc2cc(-c3cccc(OC)c3)nc3ccc(NC(=O)c4cccnc4)cc23)cc1	78.1% (active)
COc1cc(/C=C(\C#N)c2nc3ccccc3[nH]2)cc(OC)c1O	6.4% (inactive)
Cc1ccc2sc(N(CCCN(C)C)C(=O)CCS(=O)(=O)c3ccccc3)nc2c1C	-27% (inactive)
O=S(=O)(c1ccccc1)N1CCC2(CC1)CO2	75.5% (active)
CN(Cc1nc2ccccc2[nH]1)Cc1nc(CC2CC2)no1	-48.9% (inactive)
O=C(NC1CCCC1)c1ncn[nH]1	-17.9% (inactive)
CCc1nnc(NC(=O)CCC(=O)N2CCC(Cc3ccccc3)CC2)s1	-19.4% (inactive)
CC(NC(=O)c1cnc2ccccc2n1)c1ccccc1 (centres undefined)	78.3% (active)

SMILES	inhibition
O=C(N/N=C/C(Cl)=C/c1ccc([N+](=O)[O-])cc1)C(=O)Nc1cccc(C(=O)O)c1	-14.1% (inactive)
C[C@H](NC(=O)[C@@H]1Cc2ccccc2CN1)C(=O)NC1CCCC1	-25.1% (inactive)
O=C(CN1C(=O)NC2(CCCCCCC2)C1=O)NC1CCCc2ccccc21 (centres undefined)	-29.3% (inactive)
COc1ccc(C(=O)NCCNc2ccccc2[N+](=O)[O-])cc1	-34% (inactive)
O=C(c1ccc(Oc2ccccc2)cc1)C1CCCN(C(=O)c2cnccn2)C1 (centres undefined)	-4.3% (inactive)
COC(=O)c1cccc(N(C(=O)c2cnccn2)C(C(=O)NCc2ccccc2)c2ccco2)c1 (centres undefined)	-29.2% (inactive)
CC1(C(=O)NNC(=O)c2cccc([N+](=O)[O-])c2)CC1(Br)Br (centres undefined)	-8.9% (inactive)
O=C(O)c1ccc(Oc2c(C(F)(F)F)oc3cc(O)ccc3c2=O)cc1	-31.7% (inactive)
Cc1nc(SCC(=O)N2CCCCC2)c2c(C)c(C)sc2n1	-15.5% (inactive)
COc1ccc(NC(=O)c2cc(-c3cc(OC)c(OC)c(OC)c3)nc3ccccc23)cc1OC	43.8% (inactive)
Cc1nc(Cl)c2c(n1)NC(=O)CO2	0.5% (inactive)
O=C(O)CSc1c(-c2ccccc2)c2cc(Cl)ccc2[nH]c1=O	-28.5% (inactive)
NC(=O)CSc1nc(C23CC4CC(CC(C4)C2)C3)nc2ccccc12	58.4% (active)
Cc1cccc(C(=O)N=c2sccn2C)c1[N+](=O)[O-]	-69.7% (inactive)
COc1ccc(/C=C/C(=O)Oc2ccc(C)cc2)cc1	-12.4% (inactive)
CC(C)CCOc1ccc(Cl)cc1CN1CCOCC1	-26.5% (inactive)
COc1cc(OC)cc(-c2nnc(Nc3nc4c(F)cccc4s3)o2)c1	21% (inactive)
O=C(CSc1ncccc1C(=O)O)NC1CCCCC1	-47.1% (inactive)
Cc1nc2sc(-c3ccccc3)cc2c(=O)n1N	29.8% (active)
CCC(=O)Nc1nc2nc(C)cc(=O)n2[nH]1	57.1% (active)
CNc1ccc(/C=C2\CSc3ccccc3C2=O)cc1[N+](=O)[O-]	73.4% (active)
Cc1cc(Br)c(S(=O)(=O)NCc2ccncc2)cc1C	26% (inactive)
CN1C(CC(=O)Nc2ccc(Br)cc2)c2ccccc2CC1(C)C (centres undefined)	92.6% (active)
COc1ccc(-c2noc(N3CCC(C(=O)NCc4ccccc4Cl)CC3)n2)cc1	49.5% (inactive)
